From PubChem BioAssay
CYP2C19 activ: human CYP2C19 activators, primary screen, biochemical, luminescence | AID 1025, 2008 | activation factor at 5 µM | 96,000 tested, under 10 active | Cytochrome P450 2C19 (Homo sapiens), P33261 | recombinant CYP2C19, luciferin-H EGE luminescence; hits give high values; 0 = fully inhibited enzyme, 1 = untreated enzyme;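 active means activation factor of at least 2 at 5 µM in the primary screen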;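 further: 0 = wells with 2.5 mM tranylcypromine and 1 = vehicle-only wells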
CYP2C19 inhib: blockers of cytochrome P450 2C19 activity – biochemical, luminescence, ADME assay, primary screen; CYP2C19 Supersomes, luciferin-H EGE luminescence, 30 min; inhibition, % at 5 µM; actives 21% (n = 96,000); P33261;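 active means CYP2C19 inhibition above a set limit at 5 µM in the primary screen, cut at about 50% in these data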;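 further: plate controls were negative control wells for no effect and 2.5 mM tranylcypromine positive control for full effect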
cytoskel mod: modifiers of F-actin cytoskeleton organization, primary screen, imaging, HUVEC, phalloidin staining, high-content imaging. HUVEC TNFa F-actin phalloidin imaging. inhibition, % at 2 µM. actives 0.18% (n = 91,000). AID 836, 2007;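 active means inhibition above the batch mean plus 3 SD and confirmed as a hit by visual image inspection, cut at about 30% in these data, passing the limit was not always enough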
CYP2C9 activ: human CYP2C9 activators, primary screen, biochemical, luminescence; recombinant CYP2C9, luciferin-H conversion; hits give high values; factor 1 = untreated enzyme, 0 = blocked; activation factor at 5 µM; Cytochrome P450 2C9 (Homo sapiens), P11712; actives 1.4% (n = 96,000);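 active means activation factor of 2 or more for CYP2C9 at a 5 µM dose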;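 further: 0 = sulfaphenazole-blocked wells and 1 = vehicle-only wells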
Target sequence (P11712 whole entry, looked up): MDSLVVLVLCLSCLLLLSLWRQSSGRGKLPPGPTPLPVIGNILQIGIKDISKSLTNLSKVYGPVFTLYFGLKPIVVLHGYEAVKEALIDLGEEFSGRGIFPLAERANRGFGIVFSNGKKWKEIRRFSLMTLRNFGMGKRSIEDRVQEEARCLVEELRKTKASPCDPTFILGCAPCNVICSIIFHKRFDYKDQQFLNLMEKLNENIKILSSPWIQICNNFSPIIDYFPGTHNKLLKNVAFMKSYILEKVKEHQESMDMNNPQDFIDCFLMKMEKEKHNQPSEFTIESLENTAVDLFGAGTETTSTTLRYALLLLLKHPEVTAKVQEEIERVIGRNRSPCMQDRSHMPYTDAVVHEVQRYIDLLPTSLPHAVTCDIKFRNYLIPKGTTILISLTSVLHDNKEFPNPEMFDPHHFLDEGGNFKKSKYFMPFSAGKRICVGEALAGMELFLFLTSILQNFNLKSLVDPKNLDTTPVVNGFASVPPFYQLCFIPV
CYP2C9 inhib: blockers of cytochrome P450 2C9 activity – biochemical, luminescence, ADME assay, primary screen; P11712; CYP2C9 Supersomes, luciferin-H conversion; inhibition, % at 5 µM; actives 20% (n = 96,000);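 active means blocking of liver enzyme CYP2C9 beyond about 50% at 5 µM, limit read from the data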
E-sel TNF inh: E-selectin induction blockers in HUVEC – imaging, immunofluorescence, high content, primary screen. HUVEC TNFa-induced E-selectin immunofluorescence. inhibition, % at 2 µM. actives 0.71% (n = 120,000);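 active means inhibition above the batch mean plus 3 SD, and confirmed as a hit on visual image review, cut at about 43% in these data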;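 further: 0% = TNF-stimulated DMSO wells and 100% = unstimulated control wells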
Starred values were filed as active, the others as inactive; / = no result given. Hits are enriched below; roughly 22% of the tested compounds scored in any of these assays.

SMILES	CYP2C19 activ	CYP2C19 inhib	cytoskel mod	CYP2C9 activ	CYP2C9 inhib	E-sel TNF inh
O=C(Nc1cccc(NC(=O)c2ccco2)c1)c1ccc2c(c1)OCO2	0.5	50*	4	0.7	30	-18
O=C(Nc1ccccc1N1CCOCC1)c1ccc(Cl)nc1	/	/	/	/	/	88*
CCOC(=O)C1CCN(S(=O)(=O)c2ccc(Br)c(OCC)c2)CC1	0.6	40	-34	1.1	-13	-8
CCc1ccccc1NC(=O)C1c2ccccc2Oc2ccccc21	/	/	/	/	/	7
CCn1c(SCC(=O)c2cc(OC)ccc2OC)nc2c1c(=O)n(C)c(=O)n2C	0.9	11	/	0.8	25	/
N#Cc1nc(COc2ccccc2)oc1N1CCCC1	0.1	88*	/	0.7	31	/
COc1ccc(NC(=O)c2c(NC(=O)CNCc3ccco3)sc3c2CCC3)cc1	0.4	63*	/	0.1	93*	/
CC(CN1CCNCC1)(NS(=O)(=O)c1ccccc1)c1ccccc1 (stereo not drawn)	0.7	32	32	0.8	24	/
COc1ccc(CCNC(=O)CSc2nnc(-c3ccccc3)o2)cc1OC	0.2	81*	/	0.5	46	/
Cc1cc(=O)oc2cc(OCC(=O)NCc3ccco3)ccc12	/	/	-6	/	/	-20
O=C1CCCN1c1ccc(Br)cc1	0.8	20	5	0.9	11	0
CCOC(=O)c1ccc(NC(=O)c2cccc(S(=O)(=O)N3c4ccccc4CC3C)c2)s1 (stereo not drawn)	/	/	/	/	/	-8
O=C1c2ccccc2NC(c2ccc(F)cc2)N1Cc1ccco1 (stereo not drawn)	0.5	53*	-18	0.3	68*	-15
Cc1cc(Cl)c(S(=O)(=O)NC2CCCC2)cc1OCC(=O)NC1CCCCC1	0.5	52*	-9	0.6	44	12
COc1c2occc2c(OC)c2c(=O)cc(C(F)(F)F)oc12	0.5	48	2	0.8	19	-9
CC(c1nnc(SCC(=O)Nc2cccnc2Cl)n1-c1ccccc1)N(C)C (stereo not drawn)	/	/	/	/	/	25
CCOC(=O)C1CCCN(S(=O)(=O)c2ccc(C)cc2)C1 (stereo not drawn)	/	/	-15	/	/	-5
O=C(C1CCCO1)N1CCc2ccccc21 (stereo not drawn)	1.1	-7	-3	1.4	-39	-16
Cc1nn(C(C)(C)C)c(OC(=O)C2CCCC2)c1S(=O)(=O)c1ccccc1	1	-4	-2	0.5	49	8
CN(Cc1nc(-c2cccnc2)no1)S(=O)(=O)c1ccc(Br)cc1	0.7	29	7	0.6	38	-23
O=C(COC(=O)c1ccccc1-c1ccccc1[N+](=O)[O-])c1ccccc1	/	/	7	/	/	18
Cc1ccccc1NC(=S)N(C)C1(c2ccccc2Cl)CCCCC1=O (stereo not drawn)	0.3	69*	-21	0.8	16	3
Cc1occc1-c1nnc(SCC(=O)Nc2ccccc2)n1Cc1ccccc1	0.7	34	-11	0.4	62*	40
Cc1ccc(N2C(=O)c3n[nH]c(C)c3C2c2cccnc2)cc1 (stereo not drawn)	0.6	40	-3	0.7	30	/
COc1ccc(NCc2nnc(SCC(=O)Nc3ccc(OC)cc3OC)o2)cc1	/	/	/	/	/	-20
SMILES	CYP2C19 activ	CYP2C19 inhib	cytoskel mod	CYP2C9 activ	CYP2C9 inhib	E-sel TNF inh
CC(NC(=O)/C(C#N)=C/c1cn[nH]c1-c1ccccc1)c1ccccc1 (stereo not drawn)	0.6	39	-28	0.7	29	-55
Cc1cc([N+](=O)[O-])ccc1NC(=S)NC(=O)C(c1ccccc1)c1ccccc1	0.8	22	20	0.3	66*	-2
CN(C)C=NC(=O)c1ccc([N+](=O)[O-])c(CS(=O)(=O)c2ccc(Cl)cc2)c1	0.2	75*	9	0.4	56*	12
Cc1cc(C)n(Cc2nc3ccccc3n2C)n1	0.9	8	-2	1.1	-12	27
CC(C)OP(=O)(c1ccc(N(C)C)cc1)C(O)c1c(Cl)cccc1Cl (stereo not drawn)	0.2	81*	17	0.4	55*	5
Cn1nnnc1SCCNC/C=C/c1ccccc1	0.2	80*	-21	0.9	8	18
